Measurements reported in the supplement of paper PMC6555819.

System: RXRa homodimer (NR concentration 180 nM)
Assay: PBM binding z-score (relative to random genomic background probes); higher = stronger binding; sequences stand for … in GC…GCGATTGACAGCGTAGAATGAAGG
How it was run: (§1)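 Random background probes are the reference for binding z-scores. These scores derive from regression-normalized fluorescence on custom Agilent 4×180K protein-binding microarrays incubated 1 h with ligand-free nuclear receptor dimers. Binding was detected with antibodies against each partner (one per run).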

| Sequence | PBM binding z-score |
| --- | --- |
| ATATGTAGGTTAGATGGGGTCATTCAGACTAGGC | 5.63 |
| AATACAGGGTCTCTAGGCCAGAGTAGGTACGAAT | -0.15 |
| AGTCAAAGATCAGGACGAGGTAACGTAAAGCACG | 0.431 |
| GATTGTAGATCAAGGTTAAGAAAGACTAAGCTAA | 0.781 |
| TCTATTAGTTGAAGGGCAAGCGACGAGTCCGTTT | 0.725 |
| CCTTACGGCTCACTCCAGGTTATAGCATCGGAGT | -0.0506 |
| CGTCCAGGGTCATAGGAGGTCAGTGAAGACAGAT | 6.72 |
| CCTTACGGGTCACTGACAGGTTACAGCATTTGGA | 5.36 |
| TAGCCTAGGTCATTGGGCCAGTTTAGTACGCATC | 2.81 |
| ATATGGAGGTTACATCCGGGTCATTCAGGCTATG | 4.23 |
| AGTCAGAGTTCAGGACGAGGTAACGTAAAGCACG | 3.59 |
| CAAACTAGGTAACAGAGGTCAAAGTCCGTGCGTA | 6.18 |
| GTACCAAGGTGAATAGGTCGTAGATGAGTAGGCG | 2.18 |
| CCTACTGGGCCAAGGTGATTGATCAGTCAAAGCA | -0.57 |
| ATATGTAGGTTAGCTGGGGTCACTCAGACTAGGC | 5.23 |
| AATACAGCGTCACTAGGCCAGAGTAGGTACGAAT | -0.094 |
| CCTAGCAGGCCAATCTGGGTCACTCCAGGCTTGA | 0.548 |
| GCATATAGGTAATACAAAGTGAAAGTCCGATTGT | 0.0953 |
| AGAATGAGGTTATACGCAGATCAGGGAAGAAAGT | 2.3 |
| CCAGACAGGTGAGAAGGAAACTCAGCCTCGATTA | 0.154 |

| Sequence | PBM binding z-score |
| --- | --- |
| GCAGACAGCTGAAACGCAGGTAACTCAGGGTGGC | -0.453 |
| CGTCCAAGGTGATAGGAGGTCAGTGAAGACAGAT | 1.88 |
| TCTCGGAGGACGCGAAAGGTCAGAGCTCGACATC | 4.2 |
| CAAACTAGGTCACATAGGTCAAAGTCCGTGCGTA | 5.67 |
| ATCGAAAGGTCGAGATGAGTATAGAGAAAGGGAA | 3.81 |
| TAGCCTAGGTCATGCGGGCTAGTATAGTGTCGGC | 2.92 |
| CCTACTGGCCCATTCAGAGGTCATTGATCATATG | 3.56 |
| CATACAGGGTGAGCTAGGCCAGAGTAGGGACGGC | 0.302 |
| AGAACGAGGGCACGCTGAATTGATAGCAGAGTAG | 1.18 |
| CCTCAGAGGACAACAGGAGGTCAGAGCTGCCAGA | 2.06 |
| CAGCCTAGGGCAGGGCCAGTATAGGAGGAACGTT | -0.507 |
| TCATATAGGTAAAAGCTAGGTGAAAGTCCGATCT | 0.939 |
| CGGCCAAGGTCAGAGAGGTCAGTGAATGCCGAGT | 6.21 |
| GCTTACGGGTCAAGGGTTATAGCATGAATAGAAT | 7.3 |
| TCTCAGAGGACACGAAGGTCAGAGCTTTCCAGAG | 1.97 |
| TCGAGTAGGTTACCAATGGGGCCTTCAGCTTTCT | 0.293 |
| ATACCAAGATGATCGTGAGGTCGTTGATACTAAC | 0.929 |
| CCTTACGGGTCACTCCTGGTTATAGCATCGGAGT | 3.9 |
| GCTGCTAGGTCAGGTTCGTCAGCTAACGGGTACG | 1.24 |
| TCTGCCAGGTCAACGATGGTCAGCTAATCTGCTA | 3.42 |

System: THRa:RXRa (NR concentration 90 nM, RXRa partner concentration 90 nM)
Assay: as above
How it was run: as §1

| Sequence | PBM binding z-score |
| --- | --- |
| ATATGTAGGTTAGATGGGGTCATTCAGACTAGGC | 5.15 |
| AATACAGGGTCTCTAGGCCAGAGTAGGTACGAAT | 0.0248 |
| AGTCAAAGATCAGGACGAGGTAACGTAAAGCACG | 2.27 |
| GATTGTAGATCAAGGTTAAGAAAGACTAAGCTAA | 0.867 |
| TCTATTAGTTGAAGGGCAAGCGACGAGTCCGTTT | 0.196 |
| CCTTACGGCTCACTCCAGGTTATAGCATCGGAGT | 1.15 |
| CGTCCAGGGTCATAGGAGGTCAGTGAAGACAGAT | 5.12 |
| CCTTACGGGTCACTGACAGGTTACAGCATTTGGA | 3.08 |
| TAGCCTAGGTCATTGGGCCAGTTTAGTACGCATC | 3.03 |
| ATATGGAGGTTACATCCGGGTCATTCAGGCTATG | 4.11 |
| AGTCAGAGTTCAGGACGAGGTAACGTAAAGCACG | 3.79 |
| CAAACTAGGTAACAGAGGTCAAAGTCCGTGCGTA | 4.1 |
| GTACCAAGGTGAATAGGTCGTAGATGAGTAGGCG | 1.83 |
| CCTACTGGGCCAAGGTGATTGATCAGTCAAAGCA | 0.355 |
| ATATGTAGGTTAGCTGGGGTCACTCAGACTAGGC | 5.18 |
| AATACAGCGTCACTAGGCCAGAGTAGGTACGAAT | -0.216 |
| CCTAGCAGGCCAATCTGGGTCACTCCAGGCTTGA | 3.49 |
| GCATATAGGTAATACAAAGTGAAAGTCCGATTGT | 0.0465 |
| AGAATGAGGTTATACGCAGATCAGGGAAGAAAGT | 2.22 |
| CCAGACAGGTGAGAAGGAAACTCAGCCTCGATTA | -0.307 |

| Sequence | PBM binding z-score |
| --- | --- |
| GCAGACAGCTGAAACGCAGGTAACTCAGGGTGGC | 0.284 |
| CGTCCAAGGTGATAGGAGGTCAGTGAAGACAGAT | 4.34 |
| TCTCGGAGGACGCGAAAGGTCAGAGCTCGACATC | 3.01 |
| CAAACTAGGTCACATAGGTCAAAGTCCGTGCGTA | 4.09 |
| ATCGAAAGGTCGAGATGAGTATAGAGAAAGGGAA | 1.93 |
| TAGCCTAGGTCATGCGGGCTAGTATAGTGTCGGC | 3.15 |
| CCTACTGGCCCATTCAGAGGTCATTGATCATATG | 3.04 |
| CATACAGGGTGAGCTAGGCCAGAGTAGGGACGGC | 0.989 |
| AGAACGAGGGCACGCTGAATTGATAGCAGAGTAG | 1.53 |
| CCTCAGAGGACAACAGGAGGTCAGAGCTGCCAGA | 2.79 |
| CAGCCTAGGGCAGGGCCAGTATAGGAGGAACGTT | -0.901 |
| TCATATAGGTAAAAGCTAGGTGAAAGTCCGATCT | 1.3 |
| CGGCCAAGGTCAGAGAGGTCAGTGAATGCCGAGT | 4.17 |
| GCTTACGGGTCAAGGGTTATAGCATGAATAGAAT | 3.14 |
| TCTCAGAGGACACGAAGGTCAGAGCTTTCCAGAG | 2.79 |
| TCGAGTAGGTTACCAATGGGGCCTTCAGCTTTCT | -0.167 |
| ATACCAAGATGATCGTGAGGTCGTTGATACTAAC | 2.39 |
| CCTTACGGGTCACTCCTGGTTATAGCATCGGAGT | 2.86 |
| GCTGCTAGGTCAGGTTCGTCAGCTAACGGGTACG | 1.94 |
| TCTGCCAGGTCAACGATGGTCAGCTAATCTGCTA | 3.55 |
